Screens as filed in PubChem.
Rows were chosen to be rich in hits. Some 12% of all compounds tested hit in one or more screens of this group.
AmpC detergent – qHTS Inhibitors of AmpC Beta-Lactamase (assay with detergent); AID 485294, 2010; 370,000 tested, 0.041% active; P00811; AmpC hydrolysis of nitrocefin, absorbance 480 nm, 0.01% Triton; Potency, µM (doses to about 114 µM), actives largely listed as inhibitors; further: nearly all actives have a fitted effect of over 25% in size
Target sequence (P00811 whole entry, looked up): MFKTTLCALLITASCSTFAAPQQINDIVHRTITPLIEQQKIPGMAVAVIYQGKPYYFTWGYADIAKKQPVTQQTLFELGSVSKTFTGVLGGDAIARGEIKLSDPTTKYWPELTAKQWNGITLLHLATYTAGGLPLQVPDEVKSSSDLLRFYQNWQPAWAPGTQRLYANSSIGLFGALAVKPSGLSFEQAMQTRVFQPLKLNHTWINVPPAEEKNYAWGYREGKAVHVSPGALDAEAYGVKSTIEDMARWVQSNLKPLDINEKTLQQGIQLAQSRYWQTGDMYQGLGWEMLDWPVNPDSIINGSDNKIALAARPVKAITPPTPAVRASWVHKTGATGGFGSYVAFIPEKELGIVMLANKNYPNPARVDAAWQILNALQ
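AmpC (5.3 nM in the dispensed reagent) in 20 mM phosphate pH 7.0 with 0.01% (detergent screen) or 0.0001% Triton X-100 was preincubated with compounds for 15 min at room temperature. Nitrocefin was then added from an 800 uM solution, and hydrolysis was followed at 480 nm.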
Pf growth 96h – Primary qHTS for delayed death inhibitors of the malarial parasite plastid, 96 hour incubation; P. falciparum luciferase reporter growth, 96 h; Potency, µM (highest dose often 28.7 µM), actives largely listed as inhibitors; 320,000 tested, 6.9% active; AID 504834, 2011
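Compounds incubated with erythrocytes infected by luciferase-expressing P. falciparum (2% hematocrit, 0.05% parasitemia final) for 96 hours, 37 C in 5% CO2. Growth inhibition scored as decreased luciferase luminescence.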
AmpC inh no detg – qHTS Inhibitors of AmpC Beta-Lactamase (assay without detergent). AmpC nitrocefin hydrolysis, absorbance 480 nm, 0.0001% Triton. 330,000 tested, 0.52% active. Potency, µM (series often up to 57.1 µM), hits mostly inhibitors. AID 485341, 2010. P00811; further: nearly all actives have a fitted effect of over 20% in size
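AmpC (5.3 nM in the dispensed reagent) in 20 mM phosphate pH 7.0 with 0.01% (detergent screen) or 0.0001% Triton X-100 was preincubated with compounds for 15 min at room temperature. Nitrocefin was then added from an 800 uM solution, and hydrolysis was followed at 480 nm.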
Pf growth 48h – Primary qHTS for delayed death inhibitors of the malarial parasite plastid, 48 hour incubation. P. falciparum luciferase growth in erythrocytes, 48 h. Potency, µM (titrated, usually from 28.7 µM), hits mostly inhibitors. 310,000 tested, 5.9% active
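A one-generation exposure of luciferase-tagged malaria parasites in RPMI 1640/Albumax erythrocyte culture, 37 C and 5% CO2. Inhibition is inferred from decreased luminescence after adding detection reagent.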
SARS PLpro yeast – qHTS of Yeast-based Assay for SARS-CoV PLP; S. cerevisiae expressing SARS-CoV PLpro, growth rescue; Potency, µM (series often up to 32.9 µM), actives largely listed as activators; 330,000 tested, 0.19% active; AID 485353, 2010; calls by dose curve; further: nearly all actives have a fitted effect of over 55% in size
Sm TGR block – qHTS Assay for the Inhibitors of Schistosoma Mansoni Peroxiredoxins. Schistosoma mansoni thioredoxin glutathione reductase (TGR), Q962Y6. AID 485364, 2010. Potency, µM (top dose mostly 114 µM), actives largely listed as inhibitors. purified TGR, DTNB reduction, TNB absorbance 405 nm. 360,000 tested, 3% active; further: nearly all actives have a fitted effect of over 60% in size
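First, TGR (20 nM dispensed) and NADPH were mixed with compound. Second, a 15 min room-temperature incubation followed. Third, further NADPH and then DTNB were added to start the reaction. Finally, TNB absorbance was monitored kinetically.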
Of the large screens only hits and unclear results are named; the others gave an inactive call; ! = not confirmed by another sample. Unless noted, the call rests on the fitted dose curve; in most records, active means well fitted curve in the direction sought with a large enough effect; inconclusive means small, poorly fitted or top-dose-only effect, or another doubt; inactive means no such curve, though single readings can be large; an effect the other way counts as inactive or inconclusive.

CCN(c1ccc(NC(=O)c2cccc(S(=O)(=O)N3CCN(C)CC3)c2)cc1)C(C)C	Sm TGR block 8.9µM
CCOC(=O)C1=C(C)N(C)C(=O)C1CC(=O)O (stereo not drawn)	Pf growth 96h inconclusive
Cc1ccccc1N(Cc1cc(=O)[nH]c2ccccc12)C(=O)C(C)C	Pf growth 96h inconclusive, Pf growth 48h 15µM
COC(=O)C1=C(c2ccc(OC)c(OC)c2)C[C@@H]2CC[C@H]1N2C(=O)NCCc1ccccc1	Pf growth 48h inconclusive
Cc1sc2nc(CN3CCCCC3)nc(N3CCN(C(=O)c4ccco4)CC3)c2c1C	Pf growth 96h inconclusive, Pf growth 48h 7.38µM
CCOc1ccccc1N(C)S(=O)(=O)c1ccc2c(c1)N(C(C)=O)CCO2	Pf growth 96h 1.9µM
COC(=O)C1=C(c2ccc(F)cc2OCc2ccccc2)C[C@@H]2CC[C@H]1N2C(=O)NCc1cccc(OC)c1	Pf growth 96h inconclusive, Pf growth 48h 9.3µM
COc1ccc(CCC(=O)Nc2ccc(Cn3ccnc3)cc2)cc1	Pf growth 96h inconclusive, Pf growth 48h inconclusive
Cc1noc(C)c1COc1ccccc1C(=O)NCCc1ccccc1	Pf growth 96h inconclusive, Pf growth 48h inconclusive
Cc1nn(-c2ccccn2)c2nc(-c3cccs3)cc(C(=O)NCc3ccco3)c12	Pf growth 96h 10.4µM (no result: Pf growth 48h)
O=C(NCc1cccc(OC(F)(F)F)c1)c1cccc2c1C(=O)c1ccc(-c3ccc(F)cc3OCc3ccccc3)cc1S2(=O)=O	none (no result: AmpC detergent, Pf growth 96h, Pf growth 48h, Sm TGR block)
CCCCOC(=O)c1ccc(NC(=O)/C(C#N)=C/c2ccc(C)o2)cc1	none (no result: Pf growth 96h, AmpC inh no detg, Pf growth 48h, SARS PLpro yeast)
COc1cc([N+](=O)[O-])ccc1NC(=O)CCCOc1cccc(C)c1C	AmpC detergent inconclusive, Pf growth 96h 2.9µM
Cc1ccc(C(=O)c2cc3c(cc2[N+](=O)[O-])OCCO3)cc1	none
NS(=O)(=O)c1ccc(NC(=O)/C=C/c2ccco2)cc1	Sm TGR block 6.3µM
O=C(COC(=O)CNC(=O)c1ccc(Cl)cc1Cl)Nc1cccc(S(=O)(=O)N2CCCC2)c1	Sm TGR block 50µM
Fc1ccc(C2=CCN(C(c3ccc(Cl)cc3)c3nnnn3Cc3ccccc3)CC2)cc1 (stereo not drawn)	AmpC detergent inconclusive, Pf growth 48h 12µM
COc1ccc(N2CCN(C(=O)C3CCN(S(=O)(=O)c4cnc[nH]4)CC3)CC2)cc1	none (no result: Pf growth 96h, AmpC inh no detg, Pf growth 48h, SARS PLpro yeast)
COc1ccc(NS(=O)(=O)c2cc(OCC(N)=O)c(C)cc2Cl)cc1	AmpC detergent inconclusive, Pf growth 96h 2.1µM, Pf growth 48h 10µM
O=C1[C@H]2[C@@H](c3ccc(F)cc3)N3C(=O)N(c4cccc(Br)c4)C(=O)[C@@]3(Cc3ccccc3)[C@H]2C(=O)N1C1CCCCC1	AmpC detergent inconclusive, Pf growth 96h inconclusive, Pf growth 48h 4.1µM
CCOC(=O)c1c(C)oc2c(CC(=O)c3ccccc3)c(Cl)c(O)c(O)c12	none
O=C(CC1CC2CCC1C2)OCC(=O)c1c[nH]c2ccccc12 (stereo not drawn)	Pf growth 96h 5.2µM, Pf growth 48h inconclusive
COc1cccc(CCNC(=O)CCc2nnc(Cc3cc(OC)ccc3OC)o2)c1	AmpC detergent inconclusive
O=C1CC(c2nc3ccccc3n2CCC2CCCCC2)CN1c1ccccc1Cl (stereo not drawn)	none (no result: Pf growth 96h, AmpC inh no detg, Pf growth 48h, SARS PLpro yeast)
COCCCN(Cc1ccco1)C(=O)Cn1ncc2c(=O)oc3ccc(C)cc3c21	none
CCN1C(=O)/C(=C/c2ccc(C)o2)N(C)C1=S	AmpC detergent inconclusive, Sm TGR block 28µM
CCOC(=O)c1ccc(N2C(=O)c3n[nH]c(-c4cccs4)c3C2c2ccc(C(C)(C)C)cc2)cc1 (stereo not drawn)	none (no result: Pf growth 96h, AmpC inh no detg, Pf growth 48h, SARS PLpro yeast)
N=c1c2c(ncn1CCCO)Oc1cc(O)ccc1C2c1ccccc1 (stereo not drawn)	Pf growth 96h inconclusive, Pf growth 48h inconclusive
Cc1nn(-c2ccccc2)c2nc(-c3ccncc3)cc(C(=O)NCc3ccco3)c12	Pf growth 96h 10.4µM, Pf growth 48h 3.7µM, Sm TGR block 44.7µM
O=C1CSC(=S)N1/N=C/c1ccc2c(c1)OCCO2	Sm TGR block 7.08µM (no result: Pf growth 48h)
